According to PubChem BioAssay AID1159580 (chemical genetic matrix, 2015):
Where “and” joins values, the source holds several entries; their conditions need not be identical. Equal values may be shown once. Out of some 5,500 compounds screened, about 2,000 (36%) were called active. Inconclusive results (about 18%) are left out. No stated cut-off is given here; in the data, active means normalized growth mostly below about 0.91 (no sharp cut-off); inconclusive means no clear call, values can overlap the other calls; inactive means mostly above about 0.92. The list shows a part of the results.

Test: chemical genetic growth profiling, strain panel (AID 1159580);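 further: tested at 20 µM; growth read once vehicle control cultures reached saturation at 30 °C; 1 = growth at the plate median or of vehicle wells; lower values mean less growth of the strain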
Conditions: S. cerevisiae deletion strains, growth OD

Measured: normalized growth

Cn1nnnc1SCC1=C(C(=O)O)N2C(=O)C(NC(=O)C(OC=O)c3ccccc3)C2SC1 (stereo unspecified)
inactive: locus YAL021C, strain ccr4, active compounds read low 1.02 | locus YAL026C, strain drs2, active compounds read low 0.999 | locus YAL030W, strain snc1, active compounds read low 1 | locus YBL061C, strain skt5, active compounds read low 1.01 | locus YBR009C, strain hhf1, active compounds read low 1.04 | locus YBR021W, strain FUR4, active compounds read low 0.986 | locus YBR023C, strain chs3, active compounds read low 0.998 | locus YBR171W, strain sec66, active compounds read low 0.984 | locus YBR229C, strain ROT2, active compounds read low 1 | locus YBR231C, strain swc5, active compounds read low 1.01 | locus YBR279W, strain paf1, active compounds read low 0.999 | locus YCL011C, strain gbp2, active compounds read low 1 | locus YCL016C, strain dcc1, active compounds read low 1 | locus YCL029C, strain bik1, active compounds read low 1.03 | locus YCL061C, strain MRC1, active compounds read low 0.991 | locus YCL069W, strain vba3, active compounds read low 0.992 | locus YCR088W, strain abp1, active compounds read low 0.998 | locus YDL005C, strain med2, active compounds read low 0.991 | locus YDL035C, strain GPR1, active compounds read low 1.01 | locus YDL040C, strain nat1, active compounds read low 1 | locus YDL074C, strain BRE1, active compounds read low 1.02 | locus YDL101C, strain DUN1, active compounds read low 1.01 | locus YDL134C, strain PPH21, active compounds read low 1.01 | locus YDL185W, strain tfp1, active compounds read low 1.01 | locus YDL192W, strain arf1, active compounds read low 1.02 | locus YDR001C, strain nth1, active compounds read low 0.991 | locus YDR069C, strain doa4, active compounds read low 1 | locus YDR101C, strain arx1, active compounds read low 1.03 | locus YDR137W, strain rgp1, active compounds read low 1.02 | locus YDR150W, strain NUM1, active compounds read low 1 | locus YDR159W, strain sac3, active compounds read low 0.979 | locus YDR162C, strain NBP2, active compounds read low 1.01 | locus YDR195W, strain ref2 0.949 | locus YDR297W, strain sur2, active compounds read low 0.992 | locus YDR318W, strain mcm21, active compounds read low 1.02 | locus YDR334W, strain swr1, active compounds read low 0.995 | locus YDR335W, strain msn5, active compounds read low 1 | locus YDR388W, active compounds read low 1.02 | locus YDR392W, strain spt3, active compounds read low 0.995 | locus YDR502C, strain sam2, active compounds read low 1.02 | locus YEL003W, strain gim4, active compounds read low 1 | locus YEL037C, strain rad23, active compounds read low 0.994 | locus YEL061C, strain CIN8 (second series), active compounds read low 0.991 | locus YEL061C, strain CIN8, active compounds read low 1 | locus YER015W, strain faa2, active compounds read low 1 | locus YER016W, strain bim1, active compounds read low 0.997 | locus YER110C, active compounds read low 1.03 | locus YER111C, strain swi4, active compounds read low 0.998 | locus YER155C, strain BEM2 (second series), active compounds read low 0.977 | locus YER155C, strain BEM2, active compounds read low 0.99 | locus YER167W, strain BCK2, active compounds read low 1 | locus YFR010W, strain ubp6, active compounds read low 0.995 | locus YGL078C, strain dbp3, active compounds read low 1.03 | locus YGL086W, strain mad1, active compounds read low 1.01 | locus YGL167C, strain pmr1, active compounds read low 1 | locus YGL173C, strain kem1, active compounds read low 0.997 | locus YGL227W, strain vid30, active compounds read low 0.993 | locus YGL240W, strain doc1, active compounds read low 0.978 | locus YGL248W, strain PDE1, active compounds read low 1.01 | locus YGL253W, strain hxk2, active compounds read low 1.01 | locus YGR078C, strain PAC10, active compounds read low 0.994 | locus YGR135W, strain pre9, active compounds read low 1.02 | locus YGR229C, strain SMI1, active compounds read low 1.01 | locus YGR252W, strain gcn5, active compounds read low 1.03 | locus YHR013C, strain ard1, active compounds read low 1 | locus YHR027C, strain rpn1, active compounds read low 0.995 | locus YHR030C, strain SLT2, active compounds read low 0.999 and 1.01 | locus YHR079C, strain IRE1 (second series), active compounds read low 1.02 | locus YHR079C, strain IRE1, active compounds read low 0.985 | locus YHR094C, strain hxt1, active compounds read low 1.03 | locus YHR129C, strain ARP1, active compounds read low 0.998 | locus YHR142W, strain chs7, active compounds read low 1.02 | locus YHR200W, strain rpn10, active compounds read low 1.02 | locus YIL066C, strain RNR3, active compounds read low 1 | locus YIL073C, strain SPO22, active compounds read low 1.07 | locus YIL125W, strain kgd1, active compounds read low 1.01 | locus YIR030C, strain dcg1, active compounds read low 1.03 | locus YJL092W, strain hpr5, active compounds read low 0.993 | locus YJL095W, strain BCK1 (second series), active compounds read low 1.01 | locus YJL095W, strain BCK1, active compounds read low 1 and 0.969 | locus YJL115W, strain asf1, active compounds read low 0.985 | locus YJL129C, strain trk1, active compounds read low 1 | locus YJL134W, strain LCB3, active compounds read low 1 | locus YJL154C, strain vps35, active compounds read low 1 | locus YJL164C, strain tpk1, active compounds read low 1.01 | locus YJL166W, strain qcr8, active compounds read low 1.01 | locus YJL168C, strain set2, active compounds read low 1.01 | locus YJL187C, strain SWE1 (second series), active compounds read low 1 | locus YJL187C, strain SWE1, active compounds read low 0.986 | locus YJR043C, strain POL32, active compounds read low 1.01 | locus YJR066W, strain TOR1, active compounds read low 0.954
